# Assay outcomes from PubChem.
# This is one part of a sample in which hits are shown more often than they occur.
# HT1080-NT tox = kills 2HG-producing HT-1080-NT fibrosarcoma cells; HT-1080-NT fibrosarcoma viability, CellTiter-Glo ATP luminescence, 48 h; Potency, µM (series often up to 46.1 µM), hits mostly cytotoxic; hit rate 1.6% among 360,000;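 also: NT is the 2HG producing partner of a matched IDH1 knockdown line; nearly all actives have a fitted effect of over 55% in size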
#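 A 48-hour cytotoxicity screen used HT-1080-NT cells plated 2 hours before compound delivery. ATP-based CellTiter-Glo luminescence measured viability, normalized to DMSO and no-cell controls.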
# HT1080 IDH1KD tx = kills HT-1080 cells with IDH1 knockdown; HT-1080 IDH1 knockdown viability, ATP luminescence, 48 h; Potency, µM (top dose mostly 46.1 µM), actives largely listed as cytotoxic; hit rate 2% among 360,000
#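 % activity derives from luminescence (CellTiter-Glo), normalised to DMSO and no-cell wells. HT-1080-IDH1KD cells, 750/well, had 48 h compound exposure at 37 °C.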
# IL1B secr inh = inflammasome signaling inhibition, IL-1 beta readout; AID 743279; THP-1 LPS/ATP IL-1B secretion, AlphaLISA, 16 h; active compounds read low; activity change, % at 57.5 µM; hit rate 4.7% among 360,000; in the data active = activity change below about -50%; inconclusive = mostly about -30% to -49%
#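 Secreted IL-1B measured by AlphaLISA bead assay after 16 h compound exposure of THP-1 cells; compounds (final up to 57.5 uM) added 1 h before LPS (250 ng/mL) and ATP (1.25 mM) stimulation; lower signal means less secretion.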
# TDP1 cell CPT = growth inhibition of DT40 Tdp1-/-;hTDP1 cells with camptothecin (screen for TDP1 inhibitors); chicken DT40 Tdp1-/-;hTDP1 cells + 20 nM CPT, ATP luminescence, 48 h; Potency, µM (doses to about 46.2 µM), actives largely listed as inhibitors; hit rate 12% among 420,000; also: nearly all actives have a fitted effect of over 55% in size
#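 Chicken DT40 Tdp1-/- cells stably complemented with human TDP1 were seeded at 400 cells/well in medium containing 20 nM camptothecin, exposed to pin-transferred compounds, and grown at 37 °C for at least 48 hr. Viability was read as ATP luminescence.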
# TDP1 cell noCPT = qHTS for Inhibitors of human tyrosyl-DNA phosphodiesterase 1 (TDP1): qHTS in cells in absence of CPT. DT40 Tdp1-/- hTDP1 cells, no CPT, ATP luminescence, 48 h. Potency, µM (titrated, usually from 46.2 µM), usual class: inhibitors. hit rate 15% among 420,000. AID 686978, 2013; also: nearly all actives have a fitted effect of over 55% in size
#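 A cellular qHTS used chicken DT40 cells lacking endogenous Tdp1 but carrying stably transfected human TDP1. Compounds were applied without camptothecin, and cell growth kinetics were judged by ATP-dependent luminescence after ≥48 hr.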
# 12-LOX inh = ALOX12 (human) lipoxygenase inhibition; P18054; purified 12hLO, xylenol orange hydroperoxide absorbance; Potency, µM (doses to about 108 µM), usual class: inhibitors; hit rate 1.1% among 580,000; AID 1671190
# Target sequence (P18054 whole entry, looked up): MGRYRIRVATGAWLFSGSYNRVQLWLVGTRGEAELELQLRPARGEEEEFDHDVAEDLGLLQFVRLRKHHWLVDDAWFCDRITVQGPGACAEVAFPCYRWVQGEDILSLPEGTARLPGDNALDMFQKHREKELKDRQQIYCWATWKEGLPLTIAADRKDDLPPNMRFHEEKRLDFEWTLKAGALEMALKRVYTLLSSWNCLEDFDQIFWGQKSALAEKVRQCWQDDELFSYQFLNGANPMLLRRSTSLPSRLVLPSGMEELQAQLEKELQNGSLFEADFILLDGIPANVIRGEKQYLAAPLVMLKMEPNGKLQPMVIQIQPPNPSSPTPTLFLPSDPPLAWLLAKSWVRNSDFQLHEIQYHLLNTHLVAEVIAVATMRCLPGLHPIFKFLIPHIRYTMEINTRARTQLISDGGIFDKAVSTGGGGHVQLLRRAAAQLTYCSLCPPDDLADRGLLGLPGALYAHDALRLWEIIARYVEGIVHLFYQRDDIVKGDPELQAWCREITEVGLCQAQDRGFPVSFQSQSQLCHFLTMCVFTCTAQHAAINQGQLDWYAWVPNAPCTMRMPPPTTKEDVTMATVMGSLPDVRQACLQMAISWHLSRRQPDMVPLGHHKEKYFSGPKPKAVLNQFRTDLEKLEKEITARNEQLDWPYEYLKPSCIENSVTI
#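 Purified human 12hLO (150 nM final) in 25 mM Hepes, 0.01% Triton X-100, pH 7.0 was preincubated 15 min at room temperature with compound. Then 40 uM arachidonic acid was added, 30 min. Hydroperoxide was read by Fe-XO absorbance ratio 573/405 nm.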
# Numbers stand for hits; 0 = inactive; ? = inconclusive; - = no result given; [ ] = another dose, or the depositor's remark. Unless noted, calls follow the shape of the dose curve; as a rule, active = well fitted curve in the direction sought with a large enough effect; inconclusive = small, poorly fitted or top-dose-only effect, or another doubt; inactive = no such curve, though single readings can be large; an effect the other way counts as inactive or inconclusive.
SMILES,HT1080-NT tox,HT1080 IDH1KD tx,IL1B secr inh,TDP1 cell CPT,TDP1 cell noCPT,12-LOX inh
COc1ccc(OC)c(CN2CCN(C(=O)c3cc4c(s3)CCCCC4)CC2)c1,-,-,-,-,-,0
Cc1cc(N)n(-c2nc(-c3cccnc3)nc3ccccc23)n1,0,0,?,26µM,18µM,0
CC(=O)OCC(=O)[C@@]1(O)CC[C@H]2[C@@H]3CCC4=CC(=O)C=C[C@]4(C)[C@@]3(F)[C@@H](O)C[C@@]21C,0,0,-55.6,0,0,0
Cc1ccccc1SCC(=O)Nc1cc(S(=O)(=O)N2CCOCC2)ccc1N1CCOCC1,0,0,0,16.4µM,?,0
CCCCCCCC(=O)N/N=C/C(C)=N/NC(=O)CCCCCCC,-,-,-,-,-,0
CC1Sc2ccc(S(=O)(=O)NCCc3ccccc3)cc2NC1=O (stereo unspecified),0,0,0,21µM,23µM,0
CC(Sc1ncnc2nc[nH]c12)C(=O)Nc1ccc(OC(F)(F)F)cc1 (stereo unspecified),-,-,-,-,-,0
COc1ccc(CN(C)CC(O)COc2ccc(-c3ccccc3)cc2)cc1OC (stereo unspecified),?,20.6µM,-70.7,18.4µM,?,?
Cc1ccc(C)c(S(=O)(=O)NCCc2coc(-c3ccccc3)n2)c1,-,-,-,-,-,0
O=C(c1ccccc1)c1ccc(OCc2ccc(-c3ccccc3)cc2)cc1,-,-,-,-,-,0
COc1ccc(Nc2nc(N3CCOCC3)c3cnn(C)c3n2)cc1,-,-,-,-,-,0
Cc1cc(C)c(S(=O)(=O)NCC(c2cccnc2)S(=O)(=O)c2ccccc2)c(C)c1 (stereo unspecified),-,-,-,-,-,0
CCn1c(C)c(C)c2cc(C(=O)NCCc3cc(OC)c(OC)c(OC)c3)ccc21,-,-,-,4.11µM,3.66µM,0
CCn1c(=O)cc(SCC(=O)N2CCC(C)CC2)c2ccccc21,0,0,-62,?,?,0
COc1ncccc1C(=O)N1CCCC(C(=O)Nc2cccc(-c3ccc(F)cc3)c2)C1 (stereo unspecified),0,0,0,20.6µM,11.6µM,0
Cc1cc(C)n(CC(=O)NNC(=O)COc2ccc(F)cc2Br)n1,0,0,0,0,0,0
O=C1CCCN2N=C(SCC(=O)Nc3cccc(C(F)(F)F)c3)SC2=N1,0,?,0,4.6µM,5.2µM,0
Cc1nc(CN2CCCC(c3[nH]ncc3Cc3ccccc3)C2)co1 (stereo unspecified),-,-,-,-,-,0
Cc1ccc(-c2nc3ccc(C)cc3nc2-c2ccc(C)cc2)cc1,-,-,-,-,-,0
Cc1cnc(C)c(N2CCC(COc3cnc4c(ccn4CC(N)=O)c3)CC2)n1,-,-,-,-,-,0
Cn1cccc1-c1cc(C(=O)N/N=C/c2ccccc2Cl)[nH]n1,0,0,?,0,0,0
COc1ccccc1NC(=O)c1ccc(NC(=O)Cn2nc(C(=O)O)c3ccccc3c2=O)cc1,-,-,-,-,-,0
CC(=O)N1CCCC2(COc3ccccc3S(=O)(=O)N2)C1 (stereo unspecified),-,-,-,-,-,0[6.33 µM]
CC(C)(C)/C(O)=C(/C#N)c1nc2ccccc2[nH]1,0,0,0,?,?,0
CC(=O)Nc1ccc(S(=O)(=O)N2CCC(NC(=O)C3CC3)CC2)cc1,-,-,-,-,-,0
SMILES,HT1080-NT tox,HT1080 IDH1KD tx,IL1B secr inh,TDP1 cell CPT,TDP1 cell noCPT,12-LOX inh
Cc1ccc(OC(C)C(=O)N2CCC(c3nc4ccccc4o3)CC2)cc1C (stereo unspecified),-,-,-,-,-,0
COc1ccc(-n2c3c(c(=O)[nH]c2=O)CN(C2CCCC2)CN3)cc1Cl,-,-,-,-,-,0
COc1ccc(CNC(=O)CCc2ncc(-c3ccccc3)o2)cc1OC,-,-,-,-,-,0
CC(C)C(=O)NCCc1nc2ccccc2n1CCOc1ccccc1,0,0,0,0,?,0
COc1ccc2c(c1)[C@H]1[C@H](CO2)[C@H](c2ccccc2)[C@]2(C)C(=O)N(Cc3ccc(C)cc3)CC(=O)N12,?,0,-56,15µM,?,-
O=C(NCc1ccccc1)c1ccc2c(=O)[nH]c3c(C(=O)NCC4CCCO4)sc(=S)n3c2c1 (stereo unspecified),0,0,0,0,?,?
CCCCCCCCCCCCCCCC(O)C[N+](C)(C)CCO (stereo unspecified),0,0,-76,5.2µM,3.3µM,16µM
O=C(N/N=C/c1cc([N+](=O)[O-])ccc1O)c1cccc(NC(=O)c2cccc(Cl)c2)c1,0,0,0,5.2µM,3.3µM,?
Cc1ccc(S(=O)(=O)N(CC(=O)Nc2ccc(F)cc2F)Cc2ccc(F)cc2)cc1,-,-,-,18µM,21µM,0
Cc1ncoc1C(=O)N1CCc2c([nH]c3ccccc23)C1c1ccccc1F (stereo unspecified),?,0,0,0,0,0
COc1ccc(NC(=O)N2CCN(c3nc(C)cc(N4CCOCC4)n3)CC2)cc1,-,-,-,-,-,0
COc1ccc(C2(C(=O)N(C)Cc3cccc(OC(F)(F)F)c3)CCOCC2)cc1,-,-,-,-,-,0[6.33 µM]
CCCNC(=O)c1c(N)n(-c2cc(OC)cc(OC)c2)c2nc3ccccc3nc12,0,0,-55,?,?,0
CCOC(=O)/C=C(C)\C=C\c1c[nH]c2ccccc12,?,?,-64,0,29µM,?
Cc1c(-c2ccc(F)cc2)[nH]c2ccc(CNC(=O)c3n[nH]c4c3CCCC4)cc12,-,-,-,-,-,0
COc1ccc(OC)c(NS(=O)(=O)c2ccc(-n3cccn3)cc2)c1,0,0,0,?,10µM,0
Cc1cc(C(=O)CSc2nnc(-c3ccncc3)n2-c2ccc(F)cc2)c(C)n1C1CC1,-,-,-,-,-,0
CS(=O)Cc1cccc(C(=O)NCC(C)(C)c2ccccc2)c1 (stereo unspecified),-,-,-,-,-,0
CN1CC2(CCCN(Cc3cc4ccccc4n(C)c3=O)C2)OC1=O (stereo unspecified),-,-,-,-,-,0
CC(CNC(=O)CN1C(=O)NC2(CCOc3ccccc32)C1=O)c1ccccc1 (stereo unspecified),0[9.24 µM],0,0,15µM,?,0
O=[N+]([O-])c1ccc(/C=C/c2ccncc2)cc1,0,0,?,?,13µM,0
COC(=O)c1ccc(NC(=O)c2ccccc2OCC(=O)Nc2ccc(Br)cc2)cc1,?,?,-,?,10µM,-
O=C(Nc1ccc(CN2CCCCC2)cc1)c1cccc(Br)c1,0,0,-54.8,?,?,0
